Experimental data from ChEMBL document CHEMBL3988442, “University of Dundee, Small-Polar-MMV Screening Library” (2021).
For some of these results: Entries with a potency or affinity are not part of this list.

Tests used:
Design in all cases: scale not given: direction of the effect not stated beside the values
[1] = target: Protein translocase subunit SecA (Escherichia coli (strain K12)) (UniProt P10408); experiment: Assay to Identify E. coli SecA ATPase Inhibitors; format: functional; conditions: 30 µM
Protein translocase subunit SecA (Escherichia coli (strain K12)), sequence (P10408 whole entry): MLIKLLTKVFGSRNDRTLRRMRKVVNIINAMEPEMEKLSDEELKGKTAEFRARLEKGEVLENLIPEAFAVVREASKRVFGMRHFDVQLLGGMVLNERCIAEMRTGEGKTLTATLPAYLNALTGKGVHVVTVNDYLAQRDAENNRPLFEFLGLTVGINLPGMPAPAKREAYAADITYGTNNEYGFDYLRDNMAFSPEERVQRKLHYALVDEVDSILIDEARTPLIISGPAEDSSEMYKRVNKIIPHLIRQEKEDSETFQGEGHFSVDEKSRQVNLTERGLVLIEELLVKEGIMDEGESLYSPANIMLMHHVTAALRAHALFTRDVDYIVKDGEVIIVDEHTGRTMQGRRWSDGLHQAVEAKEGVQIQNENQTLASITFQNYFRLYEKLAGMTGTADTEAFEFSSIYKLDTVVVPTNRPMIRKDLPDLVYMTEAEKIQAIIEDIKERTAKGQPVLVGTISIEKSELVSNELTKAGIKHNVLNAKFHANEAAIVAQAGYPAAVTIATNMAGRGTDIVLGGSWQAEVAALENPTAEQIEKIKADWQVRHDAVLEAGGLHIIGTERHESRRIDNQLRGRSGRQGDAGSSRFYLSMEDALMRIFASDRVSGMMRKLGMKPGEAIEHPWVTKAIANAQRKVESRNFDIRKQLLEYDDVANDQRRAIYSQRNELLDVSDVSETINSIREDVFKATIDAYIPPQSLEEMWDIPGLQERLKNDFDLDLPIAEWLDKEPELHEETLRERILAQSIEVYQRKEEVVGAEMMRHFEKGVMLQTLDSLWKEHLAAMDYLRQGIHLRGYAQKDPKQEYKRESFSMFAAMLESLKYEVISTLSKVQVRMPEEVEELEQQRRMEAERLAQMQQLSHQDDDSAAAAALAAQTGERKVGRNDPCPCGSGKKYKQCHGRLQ

[2] = target: T1, Ubiquitin-activating enzyme e1, putative (Leishmania donovani (strain BPK282A1)) (UniProt E9BSI1); experiment: Leishmania donovani Ubiquitin Activating Enzyme (LdE1); format: functional; conditions: 30 µM
T1 sequence (whole entry): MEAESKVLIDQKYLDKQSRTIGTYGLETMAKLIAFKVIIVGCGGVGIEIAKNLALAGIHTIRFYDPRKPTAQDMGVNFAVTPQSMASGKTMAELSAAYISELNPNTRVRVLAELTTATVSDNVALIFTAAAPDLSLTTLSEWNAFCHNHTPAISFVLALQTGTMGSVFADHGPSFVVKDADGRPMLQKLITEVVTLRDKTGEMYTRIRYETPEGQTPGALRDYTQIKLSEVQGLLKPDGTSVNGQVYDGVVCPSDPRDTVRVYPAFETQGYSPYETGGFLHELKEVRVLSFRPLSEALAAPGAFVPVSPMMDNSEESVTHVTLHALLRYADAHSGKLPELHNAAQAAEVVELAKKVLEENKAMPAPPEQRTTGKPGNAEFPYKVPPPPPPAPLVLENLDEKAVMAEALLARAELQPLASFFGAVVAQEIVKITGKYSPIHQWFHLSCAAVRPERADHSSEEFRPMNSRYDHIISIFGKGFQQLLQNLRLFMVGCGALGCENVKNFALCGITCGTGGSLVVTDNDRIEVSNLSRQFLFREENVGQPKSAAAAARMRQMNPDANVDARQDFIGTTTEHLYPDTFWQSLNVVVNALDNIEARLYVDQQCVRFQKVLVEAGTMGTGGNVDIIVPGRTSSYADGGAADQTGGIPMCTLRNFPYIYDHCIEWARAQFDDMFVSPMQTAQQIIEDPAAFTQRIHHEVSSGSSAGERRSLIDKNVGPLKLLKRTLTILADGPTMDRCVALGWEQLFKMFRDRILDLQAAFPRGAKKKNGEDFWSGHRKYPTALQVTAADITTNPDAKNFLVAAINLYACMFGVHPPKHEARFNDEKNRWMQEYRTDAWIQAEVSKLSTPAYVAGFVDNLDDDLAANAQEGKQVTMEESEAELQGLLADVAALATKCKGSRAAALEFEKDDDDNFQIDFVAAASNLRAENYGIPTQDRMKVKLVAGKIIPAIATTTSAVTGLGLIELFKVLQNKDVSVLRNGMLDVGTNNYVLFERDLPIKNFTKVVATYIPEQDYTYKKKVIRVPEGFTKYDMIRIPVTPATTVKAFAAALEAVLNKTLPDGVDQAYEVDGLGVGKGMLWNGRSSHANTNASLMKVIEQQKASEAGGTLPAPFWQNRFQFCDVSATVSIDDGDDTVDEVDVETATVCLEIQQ

[3] = target: Sialic acid-binding Ig-like lectin 9 (Homo sapiens) (UniProt Q9Y336); experiment: Hs-Siglec9 ALPHAscreen SOP 20170721; conditions: 10 µM
Sialic acid-binding Ig-like lectin 9 (Homo sapiens), sequence (Q9Y336 whole entry): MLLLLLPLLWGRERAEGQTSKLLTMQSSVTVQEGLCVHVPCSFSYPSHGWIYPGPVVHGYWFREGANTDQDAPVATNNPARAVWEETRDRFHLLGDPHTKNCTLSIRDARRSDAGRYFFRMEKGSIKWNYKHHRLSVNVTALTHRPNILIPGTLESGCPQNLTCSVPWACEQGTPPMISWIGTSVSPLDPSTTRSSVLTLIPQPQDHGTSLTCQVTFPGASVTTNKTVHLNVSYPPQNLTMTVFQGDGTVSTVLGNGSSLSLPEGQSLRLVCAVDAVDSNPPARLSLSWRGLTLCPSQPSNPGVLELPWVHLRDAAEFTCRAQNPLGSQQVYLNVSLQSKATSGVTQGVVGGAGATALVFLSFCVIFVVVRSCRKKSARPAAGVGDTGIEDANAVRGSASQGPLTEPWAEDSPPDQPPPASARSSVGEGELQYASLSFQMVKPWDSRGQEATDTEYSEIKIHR

[4] = system: Trypanosoma cruzi; experiment: Trypanosoma cruzi phosphomannomutase and mannose-1-phosphate guanylyltransferase assay; format: functional; conditions: 10 µM
[5] = target: T2, Arginase-2, mitochondrial (Homo sapiens) (UniProt P78540); experiment: in vitro enzyme assay to detect the production of urea directly proportional to the activity of Arginase II; format: functional; conditions: 33.3 µM; note: in the data most compounds retested in dose-response had high values
T2 sequence (whole entry): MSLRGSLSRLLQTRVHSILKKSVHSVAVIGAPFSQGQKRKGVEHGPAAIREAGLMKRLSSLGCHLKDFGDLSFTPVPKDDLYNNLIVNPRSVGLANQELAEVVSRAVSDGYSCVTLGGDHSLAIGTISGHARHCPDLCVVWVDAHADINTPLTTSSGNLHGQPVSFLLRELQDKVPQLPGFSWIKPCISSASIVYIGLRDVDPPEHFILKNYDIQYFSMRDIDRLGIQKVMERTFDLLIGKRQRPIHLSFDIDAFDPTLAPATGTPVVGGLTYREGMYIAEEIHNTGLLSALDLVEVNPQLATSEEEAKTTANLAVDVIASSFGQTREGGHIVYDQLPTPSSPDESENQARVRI

[6] = target: T3, Proteasome subunit beta (Trypanosoma cruzi) (UniProt O96673); experiment: Trypanosoma cruzi proteasome chymotrypsin-like activity (TcProtChymo) assay.; note: in the data most compounds retested in dose-response had high values; format: functional; conditions: 9.37 µM
T3 sequence (whole entry): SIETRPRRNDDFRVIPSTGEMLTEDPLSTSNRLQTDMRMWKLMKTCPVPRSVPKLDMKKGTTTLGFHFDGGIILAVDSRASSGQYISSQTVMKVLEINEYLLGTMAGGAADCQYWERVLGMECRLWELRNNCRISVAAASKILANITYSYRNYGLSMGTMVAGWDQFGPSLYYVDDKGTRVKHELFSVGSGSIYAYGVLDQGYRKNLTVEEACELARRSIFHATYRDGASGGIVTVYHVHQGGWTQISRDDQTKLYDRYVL

[7] = organism: Homo sapiens; experiment: To identify inhibition of the IFN signalling (Jak-Stat) pathway via expression of an eGFP reporter gene under the control of an IFN-stimulated response element (ISRE) containing MxA promoter.; format: functional; conditions: 30 µM
[8] = target: T4, Tyrosyl-tRNA synthetase, putative (Trypanosoma cruzi (strain CL Brener)) (UniProt Q4DSP6); experiment: Trypanosoma cruzi tyrosyl tRNA synthetase (TcYRS) _High Tyrosine SOP; format: functional; conditions: 30 µM; note: in the data most compounds retested in dose-response had high values
T4 sequence (whole entry): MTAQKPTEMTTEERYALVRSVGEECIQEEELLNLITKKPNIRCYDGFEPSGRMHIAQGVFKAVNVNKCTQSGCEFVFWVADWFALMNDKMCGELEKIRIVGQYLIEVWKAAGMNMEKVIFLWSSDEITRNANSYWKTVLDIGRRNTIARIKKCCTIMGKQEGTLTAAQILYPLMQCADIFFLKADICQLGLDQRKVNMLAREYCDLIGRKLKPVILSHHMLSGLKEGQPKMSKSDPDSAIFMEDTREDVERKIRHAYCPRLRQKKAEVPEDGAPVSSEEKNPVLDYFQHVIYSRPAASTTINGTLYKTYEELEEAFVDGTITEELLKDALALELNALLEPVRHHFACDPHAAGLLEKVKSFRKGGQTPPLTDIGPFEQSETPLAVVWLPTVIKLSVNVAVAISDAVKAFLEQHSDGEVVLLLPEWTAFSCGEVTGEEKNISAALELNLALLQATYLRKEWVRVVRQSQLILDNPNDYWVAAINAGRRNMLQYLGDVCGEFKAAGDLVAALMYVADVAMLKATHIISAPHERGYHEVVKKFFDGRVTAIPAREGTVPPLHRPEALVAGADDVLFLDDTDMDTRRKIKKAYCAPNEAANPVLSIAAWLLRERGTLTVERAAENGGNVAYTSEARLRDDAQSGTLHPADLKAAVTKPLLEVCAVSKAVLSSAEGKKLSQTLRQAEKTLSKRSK

[9] = target: T4, Tyrosyl-tRNA synthetase, putative (Trypanosoma cruzi (strain CL Brener)); experiment: Trypanosoma cruzi tyrosyl tRNA synthetase (TcYRS) SOP; format: functional; conditions: 30 µM
[10] = target: Chromo domain-containing protein 1 (Saccharomyces cerevisiae (strain ATCC 204508 / S288c) (Baker's yeast)) (UniProt P32657); experiment: ScCHD-1 Enzyme Inhibition Assay; format: functional; conditions: 30 µM; note: in the data most compounds retested in dose-response had high values
Chromo domain-containing protein 1 (Saccharomyces cerevisiae (strain ATCC 204508 / S288c) (Baker's yeast)), sequence (P32657 whole entry, the tested form may be a part): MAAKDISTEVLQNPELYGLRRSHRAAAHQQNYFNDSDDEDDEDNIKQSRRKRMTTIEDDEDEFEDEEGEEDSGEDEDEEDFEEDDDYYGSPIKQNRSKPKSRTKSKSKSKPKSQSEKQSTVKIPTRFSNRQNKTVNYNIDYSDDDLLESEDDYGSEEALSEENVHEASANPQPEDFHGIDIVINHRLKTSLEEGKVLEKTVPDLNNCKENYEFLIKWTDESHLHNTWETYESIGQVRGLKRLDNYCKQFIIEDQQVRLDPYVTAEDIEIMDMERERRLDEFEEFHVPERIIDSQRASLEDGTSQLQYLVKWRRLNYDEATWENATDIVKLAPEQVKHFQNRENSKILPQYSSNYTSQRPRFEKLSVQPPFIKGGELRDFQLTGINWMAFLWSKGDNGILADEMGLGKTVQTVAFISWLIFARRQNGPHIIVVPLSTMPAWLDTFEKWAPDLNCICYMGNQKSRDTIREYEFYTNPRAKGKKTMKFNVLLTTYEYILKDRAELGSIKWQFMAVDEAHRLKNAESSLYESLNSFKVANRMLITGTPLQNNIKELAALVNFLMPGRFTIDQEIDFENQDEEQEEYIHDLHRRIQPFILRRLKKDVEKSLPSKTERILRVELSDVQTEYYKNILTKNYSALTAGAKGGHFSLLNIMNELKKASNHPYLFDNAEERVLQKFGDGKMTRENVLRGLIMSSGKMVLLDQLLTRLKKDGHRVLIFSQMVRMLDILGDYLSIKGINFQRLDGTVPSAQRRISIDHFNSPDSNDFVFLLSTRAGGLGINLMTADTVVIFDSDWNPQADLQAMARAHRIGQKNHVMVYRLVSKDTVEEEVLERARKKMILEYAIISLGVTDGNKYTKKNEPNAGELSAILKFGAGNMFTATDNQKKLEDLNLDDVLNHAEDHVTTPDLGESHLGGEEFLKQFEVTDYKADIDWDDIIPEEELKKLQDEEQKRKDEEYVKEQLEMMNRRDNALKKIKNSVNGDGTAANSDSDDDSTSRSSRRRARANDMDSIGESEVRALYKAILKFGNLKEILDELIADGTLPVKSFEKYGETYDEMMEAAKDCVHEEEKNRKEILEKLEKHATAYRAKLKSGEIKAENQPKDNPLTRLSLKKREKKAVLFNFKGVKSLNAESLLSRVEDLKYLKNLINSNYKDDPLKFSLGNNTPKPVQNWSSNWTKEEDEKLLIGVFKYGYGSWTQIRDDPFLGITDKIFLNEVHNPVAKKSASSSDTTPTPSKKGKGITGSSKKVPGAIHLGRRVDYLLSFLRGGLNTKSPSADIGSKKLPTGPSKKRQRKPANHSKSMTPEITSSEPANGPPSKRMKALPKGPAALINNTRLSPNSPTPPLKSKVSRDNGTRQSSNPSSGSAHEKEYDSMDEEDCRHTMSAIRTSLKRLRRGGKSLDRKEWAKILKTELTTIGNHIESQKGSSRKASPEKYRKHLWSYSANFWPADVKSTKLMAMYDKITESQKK

Compound | Percent Effect [1] [%] | Percent Effect [2] [%] | Percent Effect [3] [%] | Percent Effect [4] [%] | Percent Effect [5] [%] | Percent Effect [6] [%] | Percent Effect [7] [%] | Percent Effect [8] [%] | Percent Effect [9] [%] | Percent Effect [10] [%]
Cc1cn[nH]c1C1CCCCN1C(=O)CCN1CCCCCC1 (stereo not given) | 0.428 | 4 | -1.68 | -7.89 | 1.77 | 10 | 10.3 | 2.12 | 5 | -25
Cc1cc(C(=O)NC2CCc3nc(C)cn3C2)[nH]n1 (stereo not given) | -3.96 | 2.67 | 4.26 | -0.803 | 1.77 | 5.68 | 3.16 | 3.68 | 5.13 | -7.74
Cc1ccc([C@@H]2CN(C(=O)c3csc(C)n3)C[C@H]2NC(=O)C2CC2)cc1 | -13.4 | 2.7 | 0.978 | 0.097 | -0.35 | 5.99 | 23.2 | 3.72 | 17.1 | -2.85
CN(C)CC1CN(Cc2nnc(-c3ccccc3Cl)o2)CCO1 (stereo not given) | -1.11 | 13.3 | -7.04 | -2.81 | 1.77 | 15.7 | 9.96 | -3.68 | 0 | -11.7
Cc1nn(-c2ccccc2)c(C)c1CNC1CCc2ncnn2C1 (stereo not given) | -0.655 | 10.3 | 7.05 | 4.79 | 8.2 | 7.93 | -12.2 | 7.18 | 22.9 | -3.12
CCOC1COC2(CCN(S(=O)(=O)c3cccc(F)c3)CC2)C1 (stereo not given) | -2.48 | 6.49 | -0.342 | -7.3 | 6.07 | 19.9 | -2.83 | 6.84 | 7.69 | -3.54
CCn1nc2c(cc1=O)CN(Cc1nc(-c3ccccn3)no1)CC2 | -4.5 | 12.8 | -6.79 | -0.469 | -2.87 | 14.1 | 28.1 | 0.478 | 6.02 | 0.402
Cc1ccc(-c2nc(CNCC3CN(C)CCO3)cs2)o1 (stereo not given) | 0.253 | 28.6 | -5.08 | 6.53 | -12.9 | 25.4 | 20 | 6.86 | 21.2 | -12.3
CC(O)CN1CCC(CNCc2ccccc2Br)CC1 (stereo not given) | -0.126 | 10.3 | -8.9 | 11.4 | 1.23 | 10.2 | 8.18 | 4.31 | 20.5 | -5.01
O=C(N1CCCC1)N1CCC2(CCCN(CCOc3ccccc3)C2)C1 (stereo not given) | -5.49 | 16.9 | -3.35 | -2.63 | -1.37 | 12.3 | 15.5 | 1.93 | 2.5 | -13.4
O=C(c1cnco1)N1CCCC(Cc2nccs2)C1 (stereo not given) | -3.28 | 14.7 | 5.58 | 0.395 | 4.87 | 19.1 | -17.7 | 7.41 | 15 | -20.4
N#Cc1cccc(N2CC3(CCN(C(=O)c4cccnc4)C3)CC2=O)c1 (stereo not given) | -6.73 | 9.09 | -3.3 | -4.58 | -3.64 | 12.6 | -1.73 | 3.68 | 15.4 | -3.29
O=C(Nc1cccc2c1CCCC2)C1CCCN1c1nccs1 (stereo not given) | -1.27 | 5.13 | 1.32 | -0.845 | 4.51 | 5.55 | -6.07 | 8.13 | 20.5 | 13.6
OC(COc1ccc(F)cc1)CN1CCC(Cn2cccn2)CC1 (stereo not given) | 0.447 | 18.2 | 8.44 | 0.933 | -5.12 | 6.14 | -5.99 | 10.8 | 23.5 | -4.98
Cc1cnn(CC2CCCCN2CCn2cncn2)c1 (stereo not given) | -1.55 | 16 | -7.29 | -3.61 | 4.88 | 14.2 | 5.08 | 5.79 | 7.69 | -6.72
Cc1cnn(CC2CN(CC(=O)N(C)Cc3cccs3)CCO2)c1 (stereo not given) | -1.07 | 5.33 | -0.649 | -5.82 | 9.31 | 13.8 | 11.2 | 2.63 | 2.56 | -11.2
O=C(C1CCOC1)N1CCc2ncc(CNc3ccccn3)n2CC1 (stereo not given) | -0.228 | 1.3 | 8.26 | -0.682 | -1.62 | 6.8 | 4.98 | 3.68 | 5.13 | -14.8
COc1ccc(C(=O)NCCCn2ccnc2)c(OC)n1 | -2.17 | 24.7 | 1.39 | 3.75 | 0 | 10.6 | 11.6 | 6.76 | 22.5 | -12.8
CC(O)(CN1CCC2(CC1)OCCO2)c1cccc(C(F)(F)F)c1 (stereo not given) | 1.91 | 10.4 | 8.88 | -0.187 | -2.25 | 2.98 | 18.4 | 3.92 | 21.2 | -7.48
Cc1noc(C2CCN(C(=O)c3ccc(N(C)C)nc3)CC2)n1 | -1.18 | 12.8 | -5.05 | 3.29 | 1.23 | -0.0853 | 13.1 | 8.13 | 20.5 | -1.36
CCc1cc(O)nc(C2CCCN2C(=O)c2cccnc2)n1 (stereo not given) | 5.68 | 14.7 | -8.39 | -6.71 | 3.1 | 15.1 | 13 | 0 | 5 | -14.4
CCc1nnc(CN2CCCC(c3cc(C(F)(F)F)[nH]n3)C2)o1 (stereo not given) | -0.463 | 0 | -0.304 | -4.22 | 3.1 | 15.3 | -7.26 | 1.58 | -2.56 | -3.78
